Screening data (PubChem)
Only a selection was taken, and hits are over-represented in it overall.
Sa growth 42C: blocks Staphylococcus aureus growth. relative growth, % (concentration not given with the values). AID 720641. 170,000 tested, 0.53% active. S. aureus RN4220 growth, OD600, 20 h, 42 °C; stronger effect = lower value;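 active means relative growth at most 50% at the other temperature and 20+ points below 30 °C, or under 10% at both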
Sa helicase inh: blocks Staphylococcus aureus DNA helicase. purified S. aureus helicase, fluorescence unwinding assay. inhibition, % (test concentration not listed). 120,000 tested, 0.05% active; in the data active means inhibition above about 25%, passing the limit was not always enough
A number is an active result; – = inactive; · = no result given.

SMILES	Sa growth 42C	Sa helicase inh
CN(Cc1ccc(C#N)cc1)S(=O)(=O)/C=C/c1ccccc1	–	–
Cc1ccc2c(c1)c1c3n2CCN=C3CCC1	–	–
CCN(CC(=O)NC1CCS(=O)(=O)C1)c1nc(-c2cccnc2)nc2sc3c(c12)CCCC3 (centres undefined)	–	–
O=S(=O)(c1cc(O)cc(S(=O)(=O)C(F)(F)F)c1)C(F)(F)F	-0.3	–
CO/N=C(/C(=O)NC1C(=O)N2C(C(=O)O)=C(COC(N)=O)CSC12)c1ccco1 (centres undefined)	-1.0	·
Cc1c(C(=O)OC(C)C(=O)Nc2ccc(S(N)(=O)=O)cc2)oc2ccc(Br)cc12 (centres undefined)	–	–
COc1ccc(-c2cc(=NCCc3ccccc3)c3cc(C)ccc3o2)cc1	–	46
CC1(C)CC(=O)C/C(=N/Nc2nc3ccccc3o2)C1	–	–
N#CCCN/N=C/c1ccc(-c2ccc(SC(F)F)cc2)o1	48	–
CC(C)(C)N1COc2ccc3c4c(oc3c2C1)C(=O)c1ccccc1C4=O	–	–
CCN(CC)S(=O)(=O)c1ccc(Cl)c(C(=O)Oc2ccc(C)cc2-n2nc3ccccc3n2)c1	–	–
CCN1CCN(Cc2ccc(NC(=O)c3cc4ccc5cccnc5c4[nH]3)cc2)CC1	–	91
N#Cc1ccccc1OC(=O)CCN1C(=O)c2ccccc2C1=O	–	–
CN1/C(=C\C(=O)CSCCO)C(C)(C)c2ccccc21	-0.5	–
CCc1ccc(C(=O)Nc2ccc(S(N)(=O)=O)cc2)cc1	–	·
Nc1ccccc1NCCc1ccccc1	9.1	–
NC(=O)N/N=C/c1ccc(-c2ccc(SC(F)F)cc2)o1	–	–
CC(=O)N1c2ccccc2NC2=C(C(=O)CCC2)C1c1ccc(N(C)C)cc1 (centres undefined)	–	–
O=C(CN1CCc2ccccc21)Nc1ccc(SC(F)F)cc1	–	–
COc1ccc(/C=C2\CCCC3=C2Nc2ncnn2C3c2ccc(OC)cc2)cc1 (centres undefined)	–	–
O=C(CN1C(=O)c2ccccc2C1=O)Oc1cccc2cccnc12	0.8	–
COC(=O)C1=C(O)/C(=C/c2ccc(C(C)(C)C)cc2)N=C1C	–	–
CCN(CC)S(=O)(=O)c1ccc(Nc2c3c(nc4ccccc24)CCCC3)cc1	–	–
O=C(Nc1c[nH]c2ccccc12)N1CCCc2ccccc21	–	–
Cc1cc(=O)[nH]c(SCC(=O)Nc2ccc(Br)cc2)c1C#N	7.7	–
SMILES	Sa growth 42C	Sa helicase inh
O=c1c2snc(-c3ccc(Cl)cc3)c2ncn1C1CC1	–	–
CC(=O)N=Nc1c2[nH]c3ccccc3nc-2c2ccccc12	7.6	–
COc1cc2nc(N3CCN(c4cc(C)ccc4C)CC3)nc(N)c2cc1OC	-0.7	–
Cc1ccc(C)n1-c1ccsc1C(=O)O	46.1	–
Cc1ccc(S(=O)(=O)N(CCC#N)c2ccc(Br)cc2)cc1	–	–
O=C(Cc1ccccc1)Oc1cccc2cccnc12	·	–
C/C=C/C(=O)OCc1cc(=O)oc2cc(NC(=O)OCC)ccc12	–	–
CCOc1cc(C(=O)OCCN2C(=O)c3ccccc3C2=O)ccc1OCC(=O)N1CCCCC1	–	–
O=C(Cn1ncc2ccc(Cl)cc21)NC1CCCC1	–	–
CCC(=O)c1cc(Cl)cc(Cl)c1O	–	–
